Assay results as given in PubChem BioAssay AID1159580 (chemical genetic matrix, 2015).
The campaign covered roughly 5,500 compounds. About 2,000 (36%) were called active. Not shown: some 18% with an inconclusive outcome. Cut-off read from the data, not from the text of the source: active = normalized growth mostly below about 0.91 (no sharp cut-off); inconclusive = no clear call, values can overlap the other calls; inactive = mostly above about 0.92. This is one part of the list.

Experiment: chemical genetic growth profiling, strain panel (AID 1159580);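 note: tested at 20 µM; growth read once vehicle control cultures reached saturation at 30 °C; 1 = growth at the plate median or of vehicle wells; lower values mean less growth of the strain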
Conditions: S. cerevisiae deletion strains, growth OD

Measured: normalized growth

CO[C@H]1/C=C/O[C@@]2(C)Oc3c(C)c(O)c4c(O)c(c5c(nc6cc(C)ccn65)c4c3C2=O)NC(=O)/C(C)=C\C=C\[C@H](C)[C@H](O)[C@@H](C)C(O)[C@@H](C)[C@H](OC(C)=O)[C@@H]1C (stereo not given in full)
inactive: locus YAL021C, strain ccr4, active compounds read low 1.04 | locus YAL026C, strain drs2, active compounds read low 1.04 | locus YAL030W, strain snc1, active compounds read low 1.04 | locus YBL061C, strain skt5, active compounds read low 1.04 | locus YBR009C, strain hhf1, active compounds read low 1.01 | locus YBR023C, strain chs3, active compounds read low 1.05 | locus YBR171W, strain sec66, active compounds read low 1.06 | locus YBR231C, strain swc5, active compounds read low 1.05 | locus YBR279W, strain paf1, active compounds read low 1.03 | locus YCL011C, strain gbp2, active compounds read low 1.05 | locus YCL016C, strain dcc1, active compounds read low 1.03 | locus YCL061C, strain MRC1, active compounds read low 1.04 | locus YCL069W, strain vba3, active compounds read low 1.05 | locus YCR088W, strain abp1, active compounds read low 1.04 | locus YDL005C, strain med2, active compounds read low 1.06 | locus YDL040C, strain nat1, active compounds read low 1.03 | locus YDR001C, strain nth1, active compounds read low 1.04 | locus YDR069C, strain doa4, active compounds read low 1.04 | locus YDR137W, strain rgp1, active compounds read low 0.988 | locus YDR159W, strain sac3, active compounds read low 1.05 | locus YDR195W, strain ref2 1.05 | locus YDR297W, strain sur2, active compounds read low 1.04 | locus YDR334W, strain swr1, active compounds read low 1.03 | locus YDR335W, strain msn5, active compounds read low 1.04 | locus YDR392W, strain spt3, active compounds read low 0.961 | locus YEL003W, strain gim4, active compounds read low 1.04 | locus YEL037C, strain rad23, active compounds read low 1.04 | locus YEL061C, strain CIN8 (second series), active compounds read low 1.04 | locus YER015W, strain faa2, active compounds read low 1.04 | locus YER016W, strain bim1, active compounds read low 1.03 | locus YER111C, strain swi4, active compounds read low 1.05 | locus YER155C, strain BEM2 (second series), active compounds read low 1.02 | locus YFR010W, strain ubp6, active compounds read low 1.04 | locus YGL167C, strain pmr1, active compounds read low 1.04 | locus YGL173C, strain kem1, active compounds read low 1.04 | locus YGL227W, strain vid30, active compounds read low 1.05 | locus YGL240W, strain doc1, active compounds read low 1.03 | locus YGL253W, strain hxk2, active compounds read low 1.06 | locus YHR013C, strain ard1, active compounds read low 1.08 | locus YHR027C, strain rpn1, active compounds read low 1.04 | locus YHR030C, strain SLT2, active compounds read low 1.03 | locus YHR079C, strain IRE1, active compounds read low 1.03 | locus YHR142W, strain chs7, active compounds read low 1.07 | locus YJL092W, strain hpr5, active compounds read low 1.04 | locus YJL095W, strain BCK1 (second series), active compounds read low 1.03 | locus YJL095W, strain BCK1, active compounds read low 0.988 | locus YJL115W, strain asf1, active compounds read low 1.04 | locus YJL129C, strain trk1, active compounds read low 1.06 | locus YJL154C, strain vps35, active compounds read low 1.04 | locus YJL164C, strain tpk1, active compounds read low 1.04 | locus YJL166W, strain qcr8, active compounds read low 1.05 | locus YJL187C, strain SWE1, active compounds read low 1.06 | locus YJR066W, strain TOR1, active compounds read low 0.982 | locus YKL160W, strain elf1, active compounds read low 1.05 | locus YKR026C, strain gcn3, active compounds read low 1.05 | locus YKR091W, strain srl3, active compounds read low 1.04 | locus YLL001W, strain dnm1, active compounds read low 1.08 | locus YLL026W, active compounds read low 1.04 | locus YLL041C, strain sdh2, active compounds read low 1.04 | locus YLR027C, strain aat2, active compounds read low 1.03 | locus YLR113W, strain HOG1, active compounds read low 1.01 | locus YLR221C, strain rsa3, active compounds read low 1.06 | locus YLR258W, strain gsy2, active compounds read low 1.04 | locus YLR262C, strain YPT6 (second series), active compounds read low 1.09 | locus YLR320W, strain mms22, active compounds read low 1.04 | locus YLR342W, strain FKS1, active compounds read low 1.04 | locus YLR357W, strain rsc2, active compounds read low 1.07 | locus YLR370C, strain arc18, active compounds read low 1.04 | locus YLR384C, strain iki3, active compounds read low 1.04 | locus YML120C, strain ndi1, active compounds read low 1.02 | locus YMR058W, strain fet3, active compounds read low 1.03 | locus YMR125W, strain sto1, active compounds read low 1.05 | locus YMR129W, active compounds read low 1.03 | locus YMR205C, strain PFK2, active compounds read low 1.05 | locus YMR231W, strain pep5, active compounds read low 1.04 | locus YNL071W, strain lat1, active compounds read low 1.05 | locus YNL183C, strain NPR1, active compounds read low 0.988 | locus YNL209W, strain ssb2, active compounds read low 1.03 | locus YNL248C, strain rpa49, active compounds read low 1.06 | locus YNL322C, strain KRE1 (second series), active compounds read low 1.05 | locus YNR049C, strain mso1, active compounds read low 1.03 | locus YOR001W, strain rrp6, active compounds read low 1.01 | locus YOR070C, strain gyp1, active compounds read low 1.04 | locus YOR080W, strain dia2, active compounds read low 1.04 | locus YOR083W, strain WHI5, active compounds read low 1.04 | locus YOR106W, strain vam3, active compounds read low 1.1 | locus YOR231W, strain MKK1, active compounds read low 0.989 | locus YOR265W, strain rbl2, active compounds read low 1.03 | locus YOR270C, strain vph1, active compounds read low 1.1 | locus YOR290C, strain snf2, active compounds read low 1.04 | locus YPL051W, strain arl3, active compounds read low 1.02 | locus YPL078C, strain atp4, active compounds read low 1.05 | locus YPL106C, strain sse1, active compounds read low 1.03 | locus YPL240C, strain hsp82, active compounds read low 1.04 | locus YPL256C, strain CLN2, active compounds read low 1.06
